ERG-DNA inh: qHTS for Small Molecule Inhibitors of the ERG Ets/DNA interaction | fluorescence polarization, His-ERG Ets domain / labelled DNA | Transcriptional regulator ERG (Homo sapiens), P11308 | hit rate 0.028% among 370,000 | AID 624246, 2012 | Potency, µM (highest dose often 76.9 µM), without a hit: at the highest dose FP activity, negative = inhibition, most hits filed as inhibitors; active means well fitted inhibition curve with a large enough effect in the polarisation, with a control signal flat; inconclusive means small, poorly fitted or top-dose-only effect, or effect the other way, or a change in a side signal; inactive means no such curve, though single readings can be large or run the other way; the % refers to the polarisation;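 further: polarization taken with two DNA probes labelled with fluorescein and Texas red; potency means the concentration at half of the fitted maximal effect; % of control where 0% means no effect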
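His-tagged ERG Ets domain (1 uM in the protein solution; 300mM KCl, 50mM Tris-HCl, 1mM EDTA, 1mM DTT, pH 7.5) received compound, then a probe mix of 5 nM fluorescein-DNA and 100nM Texas-615-DNA. Fluorescence polarization was read for both dyes.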
RORg inh: qHTS for inhibitors of ROR gamma transcriptional activity; Nuclear receptor ROR-gamma (Mus musculus), P51450; Drosophila S2 Gal4-RORgamma UAS-luciferase reporter, 20 h; Potency, µM (series often up to 53.6 µM), inactives show top-dose activity change, negative = inhibition, usual class: inhibitors; hit rate 5.4% among 310,000; AID 2551, 2010; further: potency means the concentration at half of the fitted maximal effect; on the % scale 0 is the no-effect control and ±100 the full control effect; nearly all actives have a fitted effect of over 60% in size
Target sequence (P51450 whole entry, looked up, the tested form may be a part): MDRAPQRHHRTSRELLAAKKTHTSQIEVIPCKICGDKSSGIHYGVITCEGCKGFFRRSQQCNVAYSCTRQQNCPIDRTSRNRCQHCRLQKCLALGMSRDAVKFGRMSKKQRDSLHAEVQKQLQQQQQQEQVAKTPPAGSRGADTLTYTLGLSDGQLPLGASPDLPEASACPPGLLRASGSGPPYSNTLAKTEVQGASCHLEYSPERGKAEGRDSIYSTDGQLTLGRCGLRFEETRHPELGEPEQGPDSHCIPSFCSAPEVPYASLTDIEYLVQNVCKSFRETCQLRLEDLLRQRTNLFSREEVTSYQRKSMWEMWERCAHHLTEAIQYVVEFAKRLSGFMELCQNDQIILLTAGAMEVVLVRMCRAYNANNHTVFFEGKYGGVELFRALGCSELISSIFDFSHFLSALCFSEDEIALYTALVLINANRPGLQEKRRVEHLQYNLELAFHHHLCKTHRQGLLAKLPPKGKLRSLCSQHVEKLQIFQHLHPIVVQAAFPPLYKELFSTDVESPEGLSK
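A Gal4/UAS one-hybrid system in insect cells: metallothionein-promoter Gal4–ROR gamma fusion plus Photinus luciferase reporter. Copper sulfate 700 uM final, 20 hr ambient incubation, luminescent detection after 10 min with reagent.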
Giardia killer: Small Molecules that selectively kill Giardia lamblia: qHTS; Giardia lamblia trophozoite viability; activity change, % at 7.66 µM, hits read low; hit rate 0.15% among 340,000; AID 540267, 2011; in the data active means activity change below about -80%; inconclusive means between about -30% and that limit;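 further: parasites exposed to compound for two days anaerobically before the ATP read; on the % scale 0 is the no-effect control and ±100 the full control effect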
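Killing of trophozoites was scored by loss of ATP luminescence after a 48 hrs anaerobic exposure to compounds at 37 deg C, using 100 cells per well.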
VP16 counter: VP16 counterscreen qHTS for inhibitors of ROR gamma transcriptional activity; hit rate 3.5% among 310,000; Potency, µM (series often up to 53.6 µM), for inactives: at the highest dose activity, negative = inhibition, usual class: inhibitors; AID 2546, 2010; Drosophila S2 Gal4-VP16 UAS-luciferase, luminescence, 20 h;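 further: Gal4-VP16 expression switched on by copper sulfate through the metallothionein promoter; potency means the concentration at half of the fitted maximal effect; on the % scale 0 is the no-effect control and ±100 the full control effect; nearly all actives have a fitted effect of over 50% in size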
Integrin act MD: qHTS for Activators of Integrin-Mediated Alleviation for Muscular Dystrophy | alpha7betagal myoblasts, beta-gal FDG fluorescence, 48 h | Potency, µM (doses to about 38.3 µM), for the others: at the top dose activation, usual class: activators | hit rate 0.064% among 350,000 | AID 624291, 2012;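 further: potency means the concentration at half of the fitted maximal effect; 100% = response of the positive control SU9516; nearly all actives have a fitted effect of over 60% in size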
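Alpha7betagal+/- myoblasts (passage 13) were plated 16-24 hr, then exposed to compounds (1:260 dilution of DMSO stock) for 48 hours at 37C. After MPER lysis, β-galactosidase reporter activity was read as FDG fluorescence (ex 480/em 540) after 30 minutes.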
Starred values were filed as active, the others as inactive; ? = inconclusive; nt = no result given; [ ] = dose if it differs, or a comment. Many of the other results were omitted from the sample, so hits are more common in it than they were. Unless noted, the call rests on the fitted dose curve; in most records, active means well fitted curve in the direction sought with a large enough effect; inconclusive means small, poorly fitted or top-dose-only effect, or another doubt; inactive means no such curve, though single readings can be large; an effect the other way counts as inactive or inconclusive.

SMILES	ERG-DNA inh	RORg inh	Giardia killer	VP16 counter	Integrin act MD
CCCCC#Cc1cncc(C(=O)N/N=C/c2cccc(OC)c2)c1	4.6%	11.2µM*	23.8	?	6.2%
CC1=NNC(=O)/C1=C\c1cn(-c2ccccc2)nc1-c1ccc(F)cc1	-0.9%	4.47µM*	13.9	5.01µM*	-76.9%
CCC(=O)NC(=S)Nc1ccc(NC(=O)c2ccc(Br)o2)cc1	-20.5%	11.2µM*	-8.9	9.4%	?
O=C(NCc1ccccc1)c1nc(S(=O)(=O)Cc2ccccc2)ncc1Cl	0.4%	5.01µM*	11.5	2.82µM*	-24.2%
Cc1ccc(-n2c(=O)[nH]c3cc(C(=O)NCCc4ccccc4)ccc3c2=O)cc1	-4.5%	nt	nt	nt	nt
Cc1ccccc1NCN1C(=O)C2CCC(C)(C1=O)C2(C)C (centres undefined)	-10.0%	1.7%	28.1	-1.1%	?
O=C1C=CC2(OCCCO2)C(Br)=C1	nt	-12.2%[10 µM]	nt	-7.5%[10 µM]	nt
CCOc1ccc(-c2cc(C(=O)N3CCC(C)CC3)c3ccccc3n2)cc1	17.4%	nt	-16.9	nt	-1.6%
O=S(=O)(NCc1ccccn1)c1cc(C(F)(F)F)ccc1Cl	-2.8%	7.08µM*	13.0	?	4.2%
Cc1cccc(NC(=S)NCC(C)CSc2ccc(Cl)cc2)c1 (centres undefined)	17.7%	3.16µM*	-23.6	5.62µM*	-22.3%
COc1cc(C(=O)N=c2sccn2C)c([N+](=O)[O-])cc1OC	-8.7%	-29.4%	3.1	2.9%	-32.7%
FC(F)Oc1ccc(NC(=S)N2CCN(Cc3ccccc3)CC2)cc1	1.3%	?	21.1	-6.2%	-20.5%
COc1cc(C=O)ccc1OCc1cccc(Br)c1	4.0%	?	-5.0	?	29.4%
COc1ccc(NC(=O)c2nc[nH]c2C(=O)N[C@H](C)c2ccccc2)cc1	0.5%	6.31µM*	-15.6	7.94µM*	0.0%
Cc1ccc(COc2ccccc2C(=S)N2CCCC2)cc1	-7.0%	15.8µM*	6.8	?	-46.0%
Cc1noc(C)c1COc1ccc(C(=O)N2CCC(C(N)=O)CC2)cc1	-0.1%	nt	-1.5	nt	-13.5%
Fc1ccc(Sc2nc(-c3ccccc3)nnc2C(F)(F)F)cc1	-3.6%	5.62µM*	-11.2	7.08µM*	-10.5%
CCOC(=O)/C(C(N)=NCCO)=C(/O)c1ccccc1	-7.3%	-1.8%	-4.9	-6.5%	12.6µM*
C(=C\c1ccccc1)/C=N/Nc1nc2ccccc2[nH]1	2.7%	3.16µM*	-1.8	5.01µM*	-36.5%
CC(C)(C)c1cccc(C2(O)C(=O)c3ccccc3C2=O)c1O	-3.5%	-27.5%	8.8	12.6µM*	?
O=C(N/N=C/c1cccc2nccnc12)c1ccncc1	-2.4%	?	8.7	-8.4%	-33.5%
Fc1ccc(COc2ccccc2C(=S)N2CCCC2)cc1	-2.4%	?	-18.2	2.5%	-25.6%
O=C(Nc1ccccc1)N1CCCN(Cc2ccccc2F)C1	-0.8%	-3.7%	11.2	-2.7%	-8.3%
O=C(CCc1ccccc1)c1ccc2c(c1)OCCCO2	3.9%	-0.4%	-5.4	1.8%	-0.4%
Cc1ccc(-c2nnc(-c3ccccc3)o2)cc1	-1.7%	?	12.6	10µM*	19.6%
SMILES	ERG-DNA inh	RORg inh	Giardia killer	VP16 counter	Integrin act MD
CCc1ccc(Nc2cc(C)nc3nc(Cc4ccc(Cl)cc4)nn23)cc1	-4.4%	nt	nt	nt	nt
CCS(=O)(=O)c1ncc(Cl)c(C(=O)NCc2ccccc2)n1	-0.9%	nt	nt	nt	nt
CCCCCc1n[nH]c2c1CCCC2	-6.2%	10µM*	11.6	-25.6%	-5.7%
COc1ccc(/C(C)=N/Nc2nc3ccccc3nc2C)cc1OC	17.0%	4.47µM*	-0.7	?	-48.5%
N#Cc1cc(-c2ccccc2)[nH]c1-c1nccc2ccccc12	-3.3%	10µM*	15.3	?	-1.0%
CCC1CCCCN1C(=O)COc1c(Br)cc(Br)c2cccnc12 (centres undefined)	8.0%	12.6µM*	16.6	?	-8.0%
CCCCOC(=O)c1ccc(NC(=O)Cc2coc3ccc(C(C)C)cc23)cc1	8.6%	nt	nt	nt	nt
COC(=O)N/N=C/c1ccc([N+](=O)[O-])o1	-0.9%	-42.7%	?	-27.9%	-44.2%
Cc1noc(C)c1S(=O)(=O)N(C)C[C@@H]1OCc2cnnn2CCCC(=O)N([C@@H](C)CO)C[C@H]1C	nt	nt	nt	nt	26.5%
Cc1ccc(C)c(Oc2cc(NC(=O)CCCn3nc(C)c([N+](=O)[O-])c3C)cc([N+](=O)[O-])c2)c1	-14.5%	?	-1.5	-6.8%	-51.2%
CCOc1ccc(CNC(=O)Cn2nc(C)c3nn(-c4ccc(Cl)cc4)c(C)c3c2=O)cc1OC	1.4%	nt	nt	nt	nt
Cc1nnc(SC(C)C(=O)Nc2ccc(Cl)cn2)n1Cc1ccccc1 (centres undefined)	nt	8.7%	27.1	-1.0%	7.2%
O=[N+]([O-])c1ccccc1NC(=S)N/N=C/c1ccc(O)c(O)c1	-7.7%	10µM*	-21.2	?	6.0%
O=C(/C(Cl)=C/Nc1ccc(Br)cn1)C(F)(F)F	2.6%	20.0%	-2.0	-0.1%	-14.1%
CC(c1ccco1)N(C(=O)COc1ccc(Cl)cc1Cl)c1ccccn1 (centres undefined)	nt	?	-13.9	11.2µM*	-34.7%
O=C(COc1cc2oc(=O)c3c(c2cc1Cl)CCCC3)NCC1CCC(C(=O)O)CC1 (centres undefined)	12.1%	-10.6%	2.7	-14.2%	7.08µM*
Cc1cc(C)nc(N/N=C/c2cc(Br)ccc2O)n1	-3.0%	3.16µM*	-1.3	17.8µM*	-21.9%
Cc1[nH]n2c(=O)c3c(nc2c1-c1ccccc1)CCC3	2.9%	12.6µM*	-2.0	?	11.8%
CC(=O)Nc1ccc(Nc2cc(C)nc3c(-c4ccc(Cl)cc4)c(C)nn23)cc1	-8.9%	11.2µM*	4.8	7.08µM*	-18.8%
CCOC(=O)C(Cc1c[nH]c2ccccc12)NC(=O)c1ccccc1Br (centres undefined)	-4.8%	8.91µM*	0.5	?	-8.5%
Cc1onc(-c2ccccc2)c1C(=O)N/N=C/c1ccco1	12.5%	?	8.5	-12.6%	25.0%
CCC(C)c1ccc(NC(=S)NCc2ccccc2OC)cc1 (centres undefined)	5.0%	2.24µM*	-10.6	8.91µM*	?
C[C@@H]1CNCCN1S(=O)(=O)c1cccc2cnccc12	nt	?	nt	25.1µM*	nt

Screening data: PubChem, National Center for Advancing Translational Sciences (NCATS)
